Experimental findings from the supplement of paper PMC12808144 are described below.

The first assay relates to Mel-DCC-11-R. Briefly: cell viability relative to DMSO control (fraction of DMSO control); higher = less cytotoxic, active = 0.8 or less. As to conditions: 1 µM; 120 h; vemurafenib co-treatment 0 µM. As for the experimental part: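 Same 315-drug TargetMol library at 1 µM in duplicate, 120 h, ATPlite luminescence normalised to DMSO controls, on the vemurafenib-resistant subline Mel-DCC-11-R cultured alone or with 8 µM vemurafenib co-treatment (Mel-DCC-11-R + V).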
Regarding `C=C1C[C@@H]2[C@H](CC[C@]3(C)C(=O)CC[C@@H]23)[C@@]2(C)C=CC(=O)C=C12` [Exemestane], the cell viability is 1.09 (inactive).

With `O=C(O)CCCc1ccc(N(CCCl)CCCl)cc1` [Chloroambucil], the cell viability is 0.906 (inactive).

For the molecule `COC(=O)Nc1nc2ccccc2[nH]1` [Carbendazim], the cell viability was 0.917 (inactive).

Consider `NCCC(O)(P(=O)([O-])O)P(=O)([O-])O.[Na+].[Na+]` [Pamidronate disodium salt], for which the cell viability is 1.02 (inactive).

As for `Cl.Cn1c(CCCC(=O)O)nc2cc(N(CCCl)CCCl)ccc21` [Bendamustine hydrochloride], the cell viability is 0.822 (inactive).

As for `NCCCNCCSP(=O)(O)O` [Amifostine], the cell viability was 0.934 (inactive).

Take `Cl.N[C@@H]1C[C@H]1c1ccccc1` [Tranylcypromine (2-PCPA) hydrochloride]: the cell viability is 0.9 (inactive).

On to `C[C@]12CC[C@@H]3c4ccc(OC(=O)N(CCCl)CCCl)cc4CC[C@H]3[C@@H]1CC[C@@H]2OP(=O)([O-])[O-].[Na+].[Na+]` [Estramustine phosphate sodium], for which the cell viability was 1.01 (inactive).

For the molecule `CCCCCN(C)CCC(O)(P(=O)([O-])O)P(=O)(O)O.[Na+]` [Ibandronate sodium], the cell viability was 0.82 (inactive).

With `Cn1cc(C2=C(c3cn(C4CCN(Cc5ccccn5)CC4)c4ccccc34)C(=O)NC2=O)c2ccccc21` [Enzastaurin], the cell viability was 1.06 (inactive).

As to `C[C@]12CC[C@H]3[C@@H](CC[C@@]45O[C@@H]4C(O)=C(C#N)C[C@]35C)[C@@H]1CC[C@@H]2O` [Trilostane], the cell viability was 1.03 (inactive).

With `C[C@]12CCC(=O)C(O)=C1CC[C@@H]1[C@@H]2CC[C@]2(C)C(=O)CC[C@@H]12` [Formestane], the cell viability was 0.922 (inactive).

`O=[As]O[As]=O` (stereo not given) [Arsenic oxide (3)]: the cell viability is 0.971 (inactive).

For the molecule `Cc1ncc(CNC(=O)N(CCCl)N=O)c(N)n1.Cl` [Nimustine Hydrochloride], the cell viability is 1.1 (inactive).

In the case of `C/C=C(\C)C(=O)N[C@@H](c1ccccc1)[C@@H](O)C(=O)O[C@H]1C[C@@]2(O)[C@@H](OC(=O)c3ccccc3)[C@@H]3[C@]4(OC(C)=O)CO[C@@H]4C[C@H](O)[C@@]3(C)C(=O)[C@H](OC(C)=O)C(=C1C)C2(C)C` [Cephalomannine], the cell viability is 0.99 (inactive).

With `N[C@@H](Cc1ccc(N(CCCl)CCCl)cc1)C(=O)O` [Melphalan], the cell viability was 1.17 (inactive).

Take `CC(O)(CS(=O)(=O)c1ccc(F)cc1)C(=O)Nc1ccc(C#N)c(C(F)(F)F)c1` (stereo not given) [Bicalutamide]: the cell viability is 1.02 (inactive).

With `O.O=P1(N(CCCl)CCCl)NCCCO1` (stereo not given) [Cyclophosphamide monohydrate], the cell viability is 0.857 (inactive).

Take `O=P1(NCCCl)OCCCN1CCCl` (stereo not given) [Ifosfamide]: the cell viability is 0.968 (inactive).

On to `CCC1=C[C@H]2CN3CCc4c([nH]c5ccccc45)[C@](C(=O)OC)(C2)[C@H]13` [Catharanthine], for which the cell viability is 0.906 (inactive).

The assay is the same for the next values; noted with them: 1 µM; 120 h; vemurafenib co-treatment 8 µM.
With `C=C1C[C@@H]2[C@H](CC[C@]3(C)C(=O)CC[C@@H]23)[C@@]2(C)C=CC(=O)C=C12` [Exemestane], the cell viability is 1.13 (inactive).

For the molecule `O=C(O)CCCc1ccc(N(CCCl)CCCl)cc1` [Chloroambucil], the cell viability was 1.11 (inactive).

With `COC(=O)Nc1nc2ccccc2[nH]1` [Carbendazim], the cell viability is 1.05 (inactive).

Turning to `NCCC(O)(P(=O)([O-])O)P(=O)([O-])O.[Na+].[Na+]` [Pamidronate disodium salt], the cell viability is 0.981 (inactive).

Take `Cl.Cn1c(CCCC(=O)O)nc2cc(N(CCCl)CCCl)ccc21` [Bendamustine hydrochloride]: the cell viability was 1.04 (inactive).

Take `NCCCNCCSP(=O)(O)O` [Amifostine]: the cell viability was 1.21 (inactive).

On to `Cl.N[C@@H]1C[C@H]1c1ccccc1` [Tranylcypromine (2-PCPA) hydrochloride], for which the cell viability was 0.694 (active).

In the case of `C[C@]12CC[C@@H]3c4ccc(OC(=O)N(CCCl)CCCl)cc4CC[C@H]3[C@@H]1CC[C@@H]2OP(=O)([O-])[O-].[Na+].[Na+]` [Estramustine phosphate sodium], the cell viability was 1.11 (inactive).

Regarding `CCCCCN(C)CCC(O)(P(=O)([O-])O)P(=O)(O)O.[Na+]` [Ibandronate sodium], the cell viability is 0.935 (inactive).

Consider `Cn1cc(C2=C(c3cn(C4CCN(Cc5ccccn5)CC4)c4ccccc34)C(=O)NC2=O)c2ccccc21` [Enzastaurin], for which the cell viability is 1.24 (inactive).

As to `C[C@]12CC[C@H]3[C@@H](CC[C@@]45O[C@@H]4C(O)=C(C#N)C[C@]35C)[C@@H]1CC[C@@H]2O` [Trilostane], the cell viability was 1.05 (inactive).

Consider `C[C@]12CCC(=O)C(O)=C1CC[C@@H]1[C@@H]2CC[C@]2(C)C(=O)CC[C@@H]12` [Formestane], for which the cell viability is 1.02 (inactive).

Consider `O=[As]O[As]=O` (stereo not given) [Arsenic oxide (3)], for which the cell viability is 0.951 (inactive).

As to `Cc1ncc(CNC(=O)N(CCCl)N=O)c(N)n1.Cl` [Nimustine Hydrochloride], the cell viability was 0.991 (inactive).

For the molecule `C/C=C(\C)C(=O)N[C@@H](c1ccccc1)[C@@H](O)C(=O)O[C@H]1C[C@@]2(O)[C@@H](OC(=O)c3ccccc3)[C@@H]3[C@]4(OC(C)=O)CO[C@@H]4C[C@H](O)[C@@]3(C)C(=O)[C@H](OC(C)=O)C(=C1C)C2(C)C` [Cephalomannine], the cell viability is 0.638 (active).

Regarding `N[C@@H](Cc1ccc(N(CCCl)CCCl)cc1)C(=O)O` [Melphalan], the cell viability was 1.11 (inactive).

Take `CC(O)(CS(=O)(=O)c1ccc(F)cc1)C(=O)Nc1ccc(C#N)c(C(F)(F)F)c1` (stereo not given) [Bicalutamide]: the cell viability was 1.12 (inactive).

Take `O.O=P1(N(CCCl)CCCl)NCCCO1` (stereo not given) [Cyclophosphamide monohydrate]: the cell viability was 1.03 (inactive).

In the case of `O=P1(NCCCl)OCCCN1CCCl` (stereo not given) [Ifosfamide], the cell viability is 1 (inactive).

`CCC1=C[C@H]2CN3CCc4c([nH]c5ccccc45)[C@](C(=O)OC)(C2)[C@H]13` [Catharanthine]: the cell viability was 0.983 (inactive).
